Assay [1] is described as follows: qHTS assay to identify small molecule antagonists of the androgen receptor (AR) signaling pathway using the MDA cell line in the presence of 0.5 nM R1881 - cell viability counter screen (AID 1259242). Also: nearly all actives have a fitted effect of over 45% in size. Summed up: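 Concentration-response screen of compounds for toxicity in MDA-kb2 reporter cells: 16 hr at 37C with 0.5 nM R1881, endpoint live-cell protease fluorescence measured in the reporter wells.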
In general terms: In qHTS, concentration-response curves come from the screen itself.

The target in assay [2] is Androgen receptor (Homo sapiens) (UniProt P10275). Kind of assay: qHTS assay to identify small molecule antagonists of the androgen receptor (AR) signaling pathway using the MDA cell line in the presence of 0.5 nM R1881 (AID 1259243). Also: nearly all actives have a fitted effect of over 50% in size. Also: potency is read from the fitted curve at half-maximal effect. Summed up:
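With R1881 held at 0.5 nM (final), compound effects on MMTV-luciferase expression in MDA-kb2 cells were scored by luminescence after a 16 hr, 37C incubation.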

For assay [3], the target named is Estrogen receptor (Homo sapiens) (UniProt P03372). Kind of assay: qHTS assay to identify small molecule antagonists of the estrogen receptor alpha (ER-alpha) signaling pathway using the BG1 cell line in the presence of 0.1 nM 17-beta-estradiol (AID 1259244). Also: nearly all actives have a fitted effect of over 50% in size. Summed up: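 Compounds were tested against 0.1 nM (final) 17beta-estradiol in VM7Luc4E2 cells, which express full-length ER-alpha and an ERE-luciferase reporter; luminescence was recorded following 22 h exposure.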
Sequence of Estrogen receptor (Homo sapiens) (P03372 whole entry, looked up): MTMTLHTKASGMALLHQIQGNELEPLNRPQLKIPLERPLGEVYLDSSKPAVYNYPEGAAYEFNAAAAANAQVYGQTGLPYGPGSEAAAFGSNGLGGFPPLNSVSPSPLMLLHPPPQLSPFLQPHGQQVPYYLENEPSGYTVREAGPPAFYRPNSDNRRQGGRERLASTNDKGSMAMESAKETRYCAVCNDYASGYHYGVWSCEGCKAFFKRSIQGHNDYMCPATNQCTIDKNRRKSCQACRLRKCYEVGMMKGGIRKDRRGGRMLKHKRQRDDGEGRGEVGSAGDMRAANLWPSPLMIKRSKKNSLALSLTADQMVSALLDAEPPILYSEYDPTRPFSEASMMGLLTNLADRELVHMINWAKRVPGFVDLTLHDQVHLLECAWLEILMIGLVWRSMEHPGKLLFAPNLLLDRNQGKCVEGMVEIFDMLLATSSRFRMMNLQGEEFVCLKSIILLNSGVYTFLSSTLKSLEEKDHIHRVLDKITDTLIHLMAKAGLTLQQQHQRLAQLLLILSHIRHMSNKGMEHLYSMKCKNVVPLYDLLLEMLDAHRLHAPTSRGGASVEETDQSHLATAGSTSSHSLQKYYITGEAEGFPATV

The nature of assay [4]: qHTS assay to identify small molecule HDAC inhibitors (AID 1259364). Also: potency is read from the fitted curve at half-maximal effect.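 Also: wild-type HCT-116 cells with endogenous class I/II HDAC activity; nearly all actives have a fitted effect of over 45% in size.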 As to activity change, negative = inhibition: top concentration of the series differs between compounds. Summed up:
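Screening used wild-type human colon HCT-116 cells incubated overnight, dosed with compounds for 2 hours, and assayed with a homogeneous luminogenic HDAC I/II reagent for 30 minutes at room temperature.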

A short description of assay [5]: qHTS assay to identify small molecule HDAC inhibitors - cell viability counter screen (AID 1259365). Also: series mostly up to about 92 µM; nearly all actives have a fitted effect of over 50% in size. In outline:
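Measured quantity is CellTiter-Glo luminescence from wild-type HCT-116 cells after compound incubation of 2hr at 37C, 5% CO2; reagent developed 30min at room temperature.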

Assay [6] can be described thus: qHTS assay to identify small molecule agonists of the sonic hedgehog signaling (Shh) pathway - cell viability counter screen (AID 1259366). Also: nearly all actives have a fitted effect of over 50% in size. In outline: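 In quantitative high-throughput format, 3T3 Gli1-Luc cells were exposed to compounds for 24hr and multiplexed for viability using CellTiter-Fluor, incubated 1hr at 37C before the fluorescence read.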
Assay [7] in a line: qHTS assay to identify small molecule antagonists of the sonic hedgehog signaling (Shh) pathway - cell viability counter screen (AID 1259367). Also: nearly all actives have a fitted effect of over 55% in size. Summed up: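 Tox21 library chemicals were tested on a Gli1-Luc NIH/3T3 clone (2,000 cells/well) stimulated by conditioned medium; viability was quantified as fluorescence from CellTiter-Fluor reagent added at 23 hr.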
Assay [8] in a line: qHTS assay to identify small molecule agonists of the sonic hedgehog signaling (Shh) pathway (AID 1259368; calls by dose curve;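 also: NIH/3T3-derived 3T3Gli1-Luc cells carrying a stable Gli1-driven firefly luciferase reporter; series mostly up to about 92 µM; nearly all actives have a fitted effect of over 15% in size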). Summed up: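 Hedgehog pathway agonism scored by increased firefly luciferase luminescence in 3T3Gli1-Luc cells treated 24 hr at 37 C; detection used a 30 min room-temperature reagent incubation.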
A short description of assay [9]: qHTS assay to identify small molecule antagonists of the sonic hedgehog signaling (Shh) pathway (AID 1259369; calls by dose curve; also: nearly all actives have a fitted effect of over 45% in size; also: potency is read from the fitted curve at half-maximal effect). Summed up: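 NIH/3T3 stable Gli1-Luc clone, 2,000 cells/well, 4hr settle; cpd + conditioned medium 24hr; Luc reagent 30min RT; luminescence.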
Assay [10] deals with Estrogen receptor beta (Homo sapiens) (UniProt Q92731). Kind of assay: qHTS assay to identify small molecule agonists of the estrogen receptor beta (ER-beta) signaling pathway (AID 1259377; active = well fitted activation curve with a large enough effect in the signal ratio in the repeat runs, not every such curve was filed as active; the % refers to the signal ratio). Summed up:
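Reporter cells (HEK293T, ER-beta-UAS-bla) receive compounds or DMSO after a 6 hr pre-incubation. They then incubate 16 hr at 37C/5% CO2, and fluorescence from LiveBLAzer B/G substrate is measured after 2 hours at room temperature.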

Assay [11] has the same target. Nature of the assay: qHTS assay to identify small molecule antagonists of the estrogen receptor beta (ER-beta) signaling pathway (AID 1259378; active = well fitted inhibition curve with a large enough effect in the signal ratio in the repeat runs, not every such curve was filed as active; the % refers to the signal ratio). In outline: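 ER-beta-UAS-bla HEK293T cells in 2% charcoal-stripped FBS medium treated with compound plus 1nM final 17-beta-estradiol for 16 hr at 37C. Beta-lactamase reporter read by FRET substrate fluorescence after 2 hours at room temperature.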

Assay [12] is described as follows: qHTS assay to identify small molecule agonists of the androgen receptor (AR) signaling pathway in the presence of an antagonist - cell viability counter screen (AID 1259379).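 Also: MDA-kb2 human breast cancer cells carrying an MMTV luciferase reporter; series mostly up to about 92 µM; nearly all actives have a fitted effect of over 25% in size.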 Summed up: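 MDA-kb2 viability measured by CellTiter-Fluor fluorescence in the same wells as the luciferase signal; nilutamide 3.0uM final; 15-point compound titration; 16 hr at 37C.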
Assay [13] in a line: qHTS assay to identify small molecule agonists of the estrogen receptor beta (ER-beta) signaling pathway - cell viability counter screen (AID 1259380). Also: nearly all actives have a fitted effect of over 30% in size. Summed up:
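Measured: luminescence from CellTiter-Glo after 30 min at room temperature, added to wells already read for the LiveBLAzer FRET reporter (2 hr substrate); ER-beta-UAS-bla HEK293T cells had 16 hr compound treatment at 37C, 5% CO2.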

Assay [14] has as its target Androgen receptor (Homo sapiens) (UniProt P10275). Nature of the assay: qHTS assay to identify small molecule agonists of the androgen receptor (AR) signaling pathway in the presence of an antagonist (AID 1259381; calls by dose curve; also: nearly all actives have a fitted effect of over 15% in size). Summed up:
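Luminescent ONE-Glo read, 30min at room temperature, follows 16hr compound exposure (15 concentrations) of MDA-kb2 cells at 37C, 0% CO2, with nilutamide added at 3.0uM final.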

A short description of assay [15]: qHTS assay to identify small molecule antagonists of the estrogen receptor beta (ER-beta) signaling pathway - cell viability counter screen (AID 1259382). Also: series mostly up to about 92 µM; nearly all actives have a fitted effect of over 55% in size. In outline:
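Readout: luminescence, CellTiter-Glo, same wells as bla assay. System: ER-beta-UAS-bla GripTite HEK293T, 2% charcoal-stripped FBS. Exposure: compounds plus 1nM 17-beta-estradiol, 16 hr, 37C.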

Assay [16] deals with Estrogen receptor (Homo sapiens) (UniProt P03372). Nature of the assay: qHTS assay to identify small molecule agonists of the estrogen receptor alpha (ER-alpha) signaling pathway in the presence of an antagonist (AID 1259383; calls by dose curve; also: top concentration of the series differs between compounds; nearly all actives have a fitted effect of over 15% in size). Summed up:
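Quantitative HTS confirmation: compounds titrated at 15 concentrations onto estrogen-deprived VM7Luc4E2 cells carrying a four-ERE luciferase construct, with ICI-182,780 present at 10.0nM final. Signal is luminescence after 22hr exposure.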

Assay [17] can be described thus: qHTS assay to identify small molecule agonists or antagonists of the thyroid stimulating hormone receptor (TSHR) signaling pathway - wild type cell line counter screen (AID 1259384; calls by dose curve). Summed up: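 Wild-type Hek293 cells, 800/well, 18 h at 37C, then compound with Ro20-1724 for 30 min RT. cAMP by HTRF (cAMP-d2/anti-cAMP cryptate), 1 h RT, fluorescence read. 15 concentrations, triplicates.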

The target in assay [18] is Thyrotropin receptor (Homo sapiens) (UniProt P16473). Nature of the assay: qHTS assay to identify small molecule antagonists of the thyroid stimulating hormone receptor (TSHR) signaling pathway (AID 1259385; calls by dose curve; also: nearly all actives have a fitted effect of over 20% in size). In outline: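 TSHR-HEK293 cells (800/well) plated 18 h, then compounds with Ro20-1724 and TSH at 1.5 ng/mL final, 30 min at room temperature. cAMP quantified by HTRF (cAMP-d2/anti-cAMP-cryptate, 1 h); 15 concentrations in triplicate.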
Sequence of Thyrotropin receptor (Homo sapiens) (P16473 whole entry, looked up): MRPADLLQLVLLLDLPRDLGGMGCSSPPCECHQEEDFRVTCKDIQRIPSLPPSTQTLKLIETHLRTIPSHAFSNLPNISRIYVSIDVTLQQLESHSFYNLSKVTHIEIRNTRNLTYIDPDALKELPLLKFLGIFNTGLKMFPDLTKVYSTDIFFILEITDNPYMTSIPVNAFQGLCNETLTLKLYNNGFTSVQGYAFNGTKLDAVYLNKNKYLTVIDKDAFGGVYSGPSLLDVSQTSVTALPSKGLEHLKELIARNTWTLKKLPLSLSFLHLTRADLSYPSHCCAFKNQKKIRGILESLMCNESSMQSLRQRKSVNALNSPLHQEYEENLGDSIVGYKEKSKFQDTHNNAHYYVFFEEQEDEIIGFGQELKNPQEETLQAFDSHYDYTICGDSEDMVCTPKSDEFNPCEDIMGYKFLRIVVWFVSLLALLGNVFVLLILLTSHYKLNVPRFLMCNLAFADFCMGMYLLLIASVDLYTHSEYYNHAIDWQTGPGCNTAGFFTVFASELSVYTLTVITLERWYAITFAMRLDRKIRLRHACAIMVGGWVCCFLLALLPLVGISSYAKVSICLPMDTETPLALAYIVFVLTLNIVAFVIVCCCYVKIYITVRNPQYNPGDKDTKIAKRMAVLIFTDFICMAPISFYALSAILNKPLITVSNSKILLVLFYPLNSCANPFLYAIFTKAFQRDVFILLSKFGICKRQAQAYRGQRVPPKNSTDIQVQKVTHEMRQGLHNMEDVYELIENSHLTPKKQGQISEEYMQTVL

Assay [19] is described as follows: qHTS assay to identify small molecule agonists of the estrogen receptor alpha (ER-alpha) signaling pathway in the presence of an antagonist - cell viability counter screen (AID 1259386).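 Also: series mostly up to about 92 µM; cells exposed to compounds for 22 h at 37 °C before the viability read; nearly all actives have a fitted effect of over 30% in size.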 In outline: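 The test measures whether compounds kill ER-alpha reporter cells (VM7Luc4E2) under antagonist co-treatment (ICI-182,780, 10.0nM). Fluorescence from CellTiter-Fluor is read after a 22hr exposure.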

Assay [20] in a line: qHTS assay to identify small molecule phospholipidosis (PLD) inducers (AID 1259344; active = well fitted curve in the direction sought with a large enough effect; an effect the other way counts as inactive or inconclusive). Summed up: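 Image-based: LipidTOX Red pit count/intensity per well and per cell; HepG2, 24 h compound at 37 C, PFA fixation, Hoechst counterstain.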

7 compounds from PubChem BioAssay (Tox21) can be followed below.

A number with no mark means an inactive call. Records with an inconclusive call do not appear. The source made the active and inactive calls. Unless noted, calls follow the shape of the dose curve; as a rule, active = well fitted curve in the direction sought with a large enough effect in the repeat runs; inconclusive = weak or mixed curves; inactive = no such curve, though single readings can be large; an effect the other way counts as inactive or inconclusive.
% is scaled to controls: 0 for no effect and ±100 for the full control effect.

Sequence of Androgen receptor (Homo sapiens) (P10275 whole entry, looked up): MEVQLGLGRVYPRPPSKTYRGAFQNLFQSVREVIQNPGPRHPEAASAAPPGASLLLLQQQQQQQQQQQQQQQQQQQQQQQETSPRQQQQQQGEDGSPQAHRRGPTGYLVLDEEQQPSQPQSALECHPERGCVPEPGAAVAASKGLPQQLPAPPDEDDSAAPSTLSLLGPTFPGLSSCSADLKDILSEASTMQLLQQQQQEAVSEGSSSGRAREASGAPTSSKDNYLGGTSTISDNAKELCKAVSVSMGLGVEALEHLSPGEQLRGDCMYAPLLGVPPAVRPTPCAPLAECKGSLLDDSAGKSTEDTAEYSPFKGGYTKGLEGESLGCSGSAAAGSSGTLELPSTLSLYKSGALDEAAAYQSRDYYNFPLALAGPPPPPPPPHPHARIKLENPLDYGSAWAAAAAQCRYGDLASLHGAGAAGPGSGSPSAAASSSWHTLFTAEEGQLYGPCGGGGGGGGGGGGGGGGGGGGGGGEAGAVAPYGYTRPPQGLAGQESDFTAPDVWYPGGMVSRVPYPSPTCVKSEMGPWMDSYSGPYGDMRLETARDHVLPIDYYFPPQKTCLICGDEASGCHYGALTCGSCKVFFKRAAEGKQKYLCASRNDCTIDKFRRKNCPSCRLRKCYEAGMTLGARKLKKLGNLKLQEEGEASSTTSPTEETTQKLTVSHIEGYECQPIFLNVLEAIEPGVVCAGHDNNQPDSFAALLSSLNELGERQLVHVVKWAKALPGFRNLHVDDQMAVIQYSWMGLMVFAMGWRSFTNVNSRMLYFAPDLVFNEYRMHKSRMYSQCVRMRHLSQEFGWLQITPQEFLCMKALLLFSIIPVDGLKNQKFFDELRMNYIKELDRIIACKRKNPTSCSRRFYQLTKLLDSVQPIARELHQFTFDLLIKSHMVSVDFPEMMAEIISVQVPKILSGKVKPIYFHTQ
Sequence of Estrogen receptor beta (Homo sapiens) (Q92731 whole entry, looked up): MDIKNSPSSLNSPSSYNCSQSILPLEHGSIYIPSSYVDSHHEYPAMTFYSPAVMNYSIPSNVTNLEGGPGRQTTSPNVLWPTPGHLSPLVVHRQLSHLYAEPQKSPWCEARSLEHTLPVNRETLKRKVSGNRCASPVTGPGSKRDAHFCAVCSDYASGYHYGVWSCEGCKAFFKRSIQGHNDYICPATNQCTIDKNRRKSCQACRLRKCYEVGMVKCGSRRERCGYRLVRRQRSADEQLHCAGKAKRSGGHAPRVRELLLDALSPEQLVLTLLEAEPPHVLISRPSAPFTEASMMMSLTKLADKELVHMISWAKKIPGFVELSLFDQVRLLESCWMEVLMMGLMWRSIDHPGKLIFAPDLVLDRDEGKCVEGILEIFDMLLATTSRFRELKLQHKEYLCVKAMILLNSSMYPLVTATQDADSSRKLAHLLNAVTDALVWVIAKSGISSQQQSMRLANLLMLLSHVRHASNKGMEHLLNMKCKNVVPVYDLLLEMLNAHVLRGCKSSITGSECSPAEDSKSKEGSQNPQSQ

As for `N#CSCC(=O)O`, the outcome in assay [1], in assay [5], in [10], in [15] and in assay [17] was inactive. Moreover, the Potency result in assay [2], in [3], in assay [4], in assay [6], in assay [7] and in [8] was “inactive” throughout. Further, the Potency result in assay [9], in assay [11], in assay [12], in assay [13], in assay [14] and in assay [16] was “inactive” throughout. Further, the Potency entry in [18] and in assay [19] was “inactive” in each case.
`CC(Oc1c(Cl)cccc1Cl)C1=NCCN1` (stereo not given): the outcome in assay [1], in assay [5], in [10], in [15] and in assay [17] was inactive. Besides, the Potency entry in assay [2], in assay [4], in assay [6], in assay [7], in [8] and in assay [11] was “inactive” each time. Also, the Potency result in assay [12], in assay [13], in assay [14], in assay [18] and in assay [19] was “inactive” each time. Moreover, the Potency in assay [9] was 13.3 µM (active).
As for `CCCCc1ccc2nc(NC(=O)OC)[nH]c2c1`, the outcome in assay [1], in assay [20], in assay [5] and in assay [15] was inactive. Moreover, the Potency result in assay [2], in assay [3], in assay [6], in assay [8], in assay [11] and in [13] was “inactive” in each case. Besides, the Potency result in assay [14], in [16] and in assay [19] was “inactive” in each case. In addition, the Potency in assay [4] was 10.6 µM (active).
Turning to `C[C@@H]1CN(c2c(F)c(F)c3c(=O)c(C(=O)O)cn(C4CC4)c3c2F)C[C@H](C)N1`, the viability change, negative = cytotoxic in assay [1] is 2.13% [at 19 µM]; in assay [6] it was 6.74% [at 19 µM]; in assay [7], -0.257% [at 19 µM]. Further, the Potency result in assay [2] and in assay [14] was “inactive” throughout. Moreover, the activity change, negative = inhibition was 0.469% [at 19 µM] in assay [3], -5.53% [at 19 µM] in assay [4], 7.04% [at 19 µM] in [9] and -7.61% [at 19 µM] in [18]. For the same compound, the compound was called inactive in assay [20]. The activity change, negative = cytotoxicity was -3.08% [at 19 µM] in [5]; 1.23% [at 19 µM] in assay [12]; -0.431% [at 19 µM] in [13]; 0.873% [at 19 µM] in assay [15]; 0.208% [at 19 µM] in assay [19]. The activity change in assay [8] is 3.53% [at 18.9 µM, hits give high values]. In assay [16], the activation is -0.582% [at 19 µM]. Moreover, in assay [17], the cAMP activity change was -0.3% [at 18.9 µM].
`Cn1cnc2c(F)c(Nc3ccc(Br)cc3Cl)c(C(=O)NOCCO)cc21`: the outcome in assay [1], in assay [20], in [5], in assay [10] and in assay [15] was inactive. In addition, the Potency in [2] is 5.96 µM (active). Also, the Potency entry in assay [4], in assay [7], in [8], in assay [9], in assay [11] and in assay [12] was “inactive” throughout. In addition, the Potency result in assay [13], in assay [14] and in assay [19] was “inactive” in each case.
Regarding `CC1(O)CSC(C)(O)CS1` (stereo not given), the outcome in assay [1], in [5] and in assay [15] was inactive. The Potency result in [2], in [3], in [6], in assay [7], in assay [8] and in assay [9] was “inactive” each time. The Potency result in [12], in assay [13], in assay [14], in [16] and in [19] was “inactive” each time. The Potency in assay [4] is 21.7 µM (active).
In the case of `OCCN(CCO)CCN(CCO)CCO`, the result in assay [1], in assay [5], in assay [15] and in [17] was inactive. Further, the Potency result in assay [2], in [3], in assay [4], in assay [6], in assay [7] and in assay [8] was “inactive” each time. Also, the Potency entry in [9], in assay [12], in [13], in assay [14], in assay [16] and in [18] was “inactive” in each case. For the same compound, the Potency entry in [19] is “inactive”.
